# Measured values: PubChem BioAssay AID651658 (Broad Institute, 2012)
# Several values for one entry are separate records, joined by “and”; a condition that tells them apart may be missing. Equal values may be shown once. In all, about 340,000 compounds went through this assay and about 5,100 (1.5%) were called active. The sample as a whole holds a higher share of actives than the screen did. Unmarked numbers belong to inactive results.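 The calls were made as follows: active = mean Tm shift, scaled 0 neutral to 100 positive control, at about 1.3% or above, every replicate too (limit read from the data); inconclusive = no clear call, values can overlap the other calls; inactive = the rest.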
# Target: Fibroblast growth factor 22 (Homo sapiens) (UniProt Q9HCT0)
# Sequence (Q9HCT0 whole entry, looked up): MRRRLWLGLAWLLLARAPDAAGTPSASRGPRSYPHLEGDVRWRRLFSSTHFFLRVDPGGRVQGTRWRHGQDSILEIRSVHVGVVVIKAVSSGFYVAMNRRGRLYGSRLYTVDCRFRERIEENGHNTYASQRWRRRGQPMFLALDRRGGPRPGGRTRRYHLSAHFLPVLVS
# Assay: binders of human FGF22 protein, primary screen, FGF22 synaptogenesis inhibitor project, biophysical, thermal shift, single point (AID 651658)
# Conditions: recombinant FGF22 thermal shift, SYPRO orange fluorescence; at 9.99 µM; stronger effect = higher value; percent of sucrose octasulfate shift, DMSO zero
row,Structure (SMILES),"activity (Tm shift, normalised)"
1,Cc1ccc(S(=O)(=O)N(C)C[C@@H]2Oc3c(NC(=O)NC(C)C)cccc3C(=O)N([C@H](C)CO)C[C@H]2C)cc1,0.01%
2,CCN(CC(=O)Nc1ccc(Cl)c(S(=O)(=O)N(C)C)c1)Cc1nc2ccccc2c(=O)[nH]1,0.133%
3,O=C(Nc1ccccc1F)N[C@H]1C=C[C@H](CC(=O)N2CCCCC2)O[C@H]1CO,0.391%
4,COC(=O)C1=C(N)Oc2c(oc(CO)cc2=O)C1c1c(F)cccc1Cl (configuration not stated),43.6% (active)
5,COCC(=O)N1CC(=O)N2[C@H](CO)[C@@H](c3ccc(-c4ccccc4F)cc3)[C@H]2C1,-0.341%
6,N#Cc1cnn2cc(CCN3CCOCC3)c(-c3ccc(F)cc3)nc12,43.1% (active)
7,O=C(C1CCOCC1)N1CC2(C1)[C@H](c1ccccc1)[C@H](CO)N2Cc1ccc(Cl)cc1,-0.232%
8,O=C(NCC1CC1)[C@@H]1[C@@H](CO)[C@@H]2Cn3c(ccc(-c4ccccc4)c3=O)[C@H]1N2C(=O)C1CC1,0.292%
9,O=C(NCc1cccnc1)C(=O)Nc1nc(-c2ccccc2)cs1,0.205%
10,Cc1ccc(S(=O)(=O)Nc2nc(C)cc(-n3nc(C)cc3C)n2)cc1,0.134%
11,Brc1cc(/C=N/n2cnnc2)oc1Br,-0.235%
12,COc1cccc(CNC(=O)C[C@@H]2CC[C@H]3[C@@H](COc4ccc(NC(=O)c5cccs5)cc4C(=O)N3C)O2)c1,0.125%
13,CN(C)CC(=O)N1[C@H](CO)[C@@H](c2ccc(-c3cccc(C(=O)N(C)C)c3)cc2)[C@@H]1C#N,0.074%
14,CC(=O)N1CCN(C(=O)C2(NC(=O)Nc3ccc(C)cc3)CCCCC2)CC1,-0.042%
15,Cc1cc(Cl)ccc1OCCCC(=O)NCc1ccccn1,43.6% (active)
16,O=C(NN=C1CCC(=NNC(=O)c2cccnc2)CC1)c1cccnc1,-0.314%
17,CC1CN(C(=O)c2cccc(NS(=O)(=O)c3ccc(Br)cc3)c2)CC(C)O1 (configuration not stated),0.103%
18,CC(=O)Nc1ccc(S(=O)(=O)N(CCc2ccccc2)CC(=O)N/N=C/c2ccc(C(=O)O)cc2)cc1,1.76% (active)
19,O=C(Nc1nnc(-c2ccc(F)cc2)s1)c1c(F)cccc1Cl,0.279%
20,Cc1nc2sc3c(c2c(=O)n1NC(=O)CCl)CCCC3,0.109%
21,CC1=CC2=NC(=O)/C(=C/c3coc4ccccc4c3=O)C(=N)N2O1,0.039%
22,CCCNC(=O)N(C)C[C@@H]1Oc2ncc(-c3cccc(C#N)c3)cc2C(=O)N([C@@H](C)CO)C[C@H]1C,0.077%

row,Structure (SMILES),"activity (Tm shift, normalised)"
1,Cc1cccc(C)c1NC(=O)C1(N(C(=O)c2ccccn2)c2ccc(O)cc2)CCCCC1,43% (active)
2,C/C=C/c1ccc2c(c1)O[C@H](CN(C)C(=O)Cc1ccncc1)[C@@H](C)CN([C@@H](C)CO)S2(=O)=O,-0.034%
3,NS(=O)(=O)c1ccc2nc(NC(=O)C3=COCCO3)sc2c1,-0.051%
4,COC(=O)N/N=C/c1ccc(-c2ccc(Cl)c(Cl)c2)o1,-0.262%
5,C[C@H]1CCCCO[C@@H](CN(C)Cc2ccccc2)[C@@H](C)CN([C@@H](C)CO)C(=O)c2cc(NC(=O)Cc3ccccc3)ccc2O1,-0.273%
6,CCCC#Cc1ccc2c(c1)O[C@@H](CN(C)C(=O)c1cccnc1)[C@H](C)CN([C@H](C)CO)S2(=O)=O,-0.014%
7,C[C@H](CO)N1C[C@H](C)[C@@H](CN(C)C(=O)c2cnccn2)Oc2ncc(-c3ccccc3F)cc2C1=O,-0.163%
8,C[C@@H]1CCCCO[C@@H](CN(C)C(=O)CCCN(C)C)[C@@H](C)CN([C@H](C)CO)C(=O)c2cc(NC(=O)CCCN(C)C)ccc2O1,-0.145%
9,Cc1ccn2c(-c3csc(Nc4ccc(C(=O)O)cc4)n3)c(C)nc2c1,-0.135%
10,CN1C[C@H](O)COC[C@H]2O[C@H](CC(=O)NC3CCC3)CC[C@@H]21,0.225%
11,COc1cccc(S(=O)(=O)N2CC3(CCN(C)CC3)c3c(n(C)c4cc(OC)ccc34)[C@H]2CO)c1,0.01%
12,COc1cccc(NC(=O)N2[C@@H]3CNC[C@H]2C3c2ccc(-c3ccncc3)cc2)c1 (some centres not stated),0.042% and -0.443%
13,CO[C@H]1CC[C@H]2CCN(C)C(=O)C[C@@H](c3ccccc3)CN(C)C(=O)c3cccc(C#N)c3OC[C@@H]1O2,0.156%
14,C[C@@H]1CCCCO[C@H](CN(C)Cc2ccc3c(c2)OCO3)[C@H](C)CN([C@@H](C)CO)C(=O)c2cc(NS(=O)(=O)c3cccs3)ccc2O1,-0.357% and -0.044%
15,C[C@H](CO)N1C[C@H](C)[C@@H](CN(C)C)Oc2ccc(N(C)C)cc2C1=O,1.41% (active)
16,O=C(Cc1ccccc1Cl)N1CCOCC1,-0.495%
17,CN1CCN(/N=C/c2ccc(-c3ccc([N+](=O)[O-])cc3)o2)CC1,42.9% (active)
18,CCOc1ccc(-c2cc(C(=O)N/N=C/c3ccc(O)cc3)c3ccccc3n2)cc1,0.307%
19,NC(=O)c1ccc(NC(=O)COC(=O)c2c3c(nc4ccccc24)/C(=C\c2ccc4c(c2)OCO4)CCC3)cc1,-0.321%
20,CCCNS(=O)(=O)c1ccc(CCC(=O)N2CCCC2)cc1,43% (active)
21,O=C(C[C@@H]1CC[C@@H]2[C@H](COC[C@H](O)CN2C(=O)C2CC2)O1)NCc1ccncc1,0.141%
22,COC(=O)C1=CN(c2c(C)cc(C)cc2C)C(N)=C(C#N)C1c1cccc(F)c1 (configuration not stated),-0.26%

row,Structure (SMILES),"activity (Tm shift, normalised)"
1,N#Cc1cc([N+](=O)[O-])ccc1NC(=O)COC(=O)c1cnccn1,-0.067%
2,C[C@H](CO)N1C[C@H](C)[C@H](CN(C)S(=O)(=O)c2cccs2)OCCCC[C@H](C)Oc2ccc(NC(=O)CCCN(C)C)cc2C1=O,-0.21%
3,O=C(CSc1nnc2ccccn12)c1ccccc1,-0.056%
4,Cc1ccc(OCC(=O)NC(C)c2ccccc2)c([N+](=O)[O-])n1 (configuration not stated),43.5% (active)
5,Cc1ccc(S(=O)(=O)NCCC(=O)Nc2ccc(C)c(Cl)c2)cc1C,1.75% (active)
6,CCC(=O)N1[C@H](C(=O)OC)[C@@H](CO)[C@@H]2Cn3c(ccc(-c4cccc(F)c4)c3=O)[C@@H]21,0.191%
7,CO[C@@H]1CN(C)C(=O)c2cc(NS(=O)(=O)c3cccc(F)c3)ccc2OC[C@@H](C)NC[C@@H]1C,-0.14%
8,COc1ccc(C[C@@H]2CCc3cnnn3COC[C@H](c3ccccc3)NC2=O)cc1,0.006%
9,CN(C)C(=O)C[C@@H]1CC[C@H]2[C@@H](COC[C@H](O)CN2C(=O)c2ccncc2)O1,-0.192%
10,O=C(CN1C(=O)S/C(=C\c2ccccc2F)C1=O)NCCCn1ccnc1,-0.15%
11,COc1ccc(S(=O)(=O)Nc2ccc3c(c2)C(=O)N([C@@H](C)CO)C[C@H](C)[C@@H](CN(C)C(=O)Nc2ccc4c(c2)OCO4)OCCCC[C@@H](C)O3)cc1,0.801%
12,CC(=O)N1c2ccc(S(=O)(=O)N3CCC(C(=O)NC4CCCCC4C)CC3)cc2CC1C (configuration not stated),0.24%
13,CCC(=O)Nc1ccc(C(=O)N2CCN(C(=O)c3ccco3)CC2)cc1,44.4% (active)
14,COc1cccc(/C=N/Nc2cc(C)nc(-c3ccccc3O)n2)c1O,43% (active)
15,Cc1cccc(C)c1OCC(=O)NC(Cc1c[nH]c2ccccc12)C(=O)O (configuration not stated),-0.152%
16,COCCNC(=O)C[C@H]1C=C[C@@H](NS(=O)(=O)c2ccc(C)cc2)[C@@H](CO)O1,-0.463%
17,C/C=C/c1ccc([C@@H]2[C@H](CO)N(S(=O)(=O)Cc3ccccc3)C23CN(C(=O)C2CCOCC2)C3)cc1,-0.098%
18,CC=Cc1ccc2n(c1=O)C[C@@H]1[C@@H](CO)[C@H](C(=O)N(C)C)[C@H]2N1CCc1ccccc1 (mixture of isomers),-0.034%
19,C[C@H]1CN([C@@H](C)CO)C(=O)c2cc(NC(=O)Cc3cn(C)c4ccccc34)ccc2O[C@@H]1CN(C)Cc1ccc(Cl)c(Cl)c1,0.161%
20,COc1cccc(CNC(=O)C[C@@H]2C=C[C@@H](NC(=O)C3CCC3)[C@@H](CO)O2)c1,0.068%
21,O=C(Nc1cccc(F)c1)N[C@@H]1CC[C@@H](CCn2cc(Cc3ccccc3)nn2)O[C@@H]1CO,0.097%
22,CC[C@@]1(C(=O)OC)N[C@H](CN(C)C(C)=O)[C@@H]2C(=O)N(C)C(=O)[C@@H]21,43.4% (active)

row,Structure (SMILES),"activity (Tm shift, normalised)"
1,CC(=O)Nc1ccccc1-c1cn(CC(=O)N2CCOCC2)nn1,-0.164%
2,CCC(=O)N1[C@@H](CO)[C@@H](c2ccc(C3=CCCC3)cc2)C12CN(C(=O)COC)C2,0.109%
3,COc1ccccc1-c1cnc2c(c1)C(=O)N([C@@H](C)CO)C[C@@H](C)[C@@H](CN(C)C(=O)c1cccnc1)O2,-0.285%
4,CCNC(=O)C[C@@H]1CC[C@@H](NC(=O)NC2CCCCC2)[C@H](CO)O1,-0.281%
5,O=C(N[C@@H]1CC[C@@H](CC(=O)N2CCc3ccccc3C2)O[C@H]1CO)C1CCC1,-0.096%
6,CC(C)[C@@H]1COCn2nncc2CCCC(=O)N1,-0.193%
7,COCC(=O)Nc1ccc2c(c1)[C@H]1C[C@@H](CC(=O)NCc3ccccc3F)O[C@H](CO)[C@H]1O2,-0.327%
8,CO[C@H](CN(C)C(=O)c1cnccn1)[C@@H](C)CN([C@@H](C)CO)S(=O)(=O)c1ccccc1,0.08%
9,O=C(COC(=O)CCc1c[nH]c2ccccc12)Nc1cccc(Cl)c1,0.175%
10,CN(C(=O)c1cc2c(=O)n3ccccc3nc2s1)C1CCCCC1,-0.192%
11,CC(=O)Nc1ccc(-c2csc(NC(=O)Nc3ccccc3)n2)cc1,44.8% (active)
12,CC(=O)C12CC(C)=C(C)CC1CC1C3CCC4=CC(=O)CCC4(C)C3CCC12C (configuration not stated),-0.095%
13,C[C@@H]1CN([C@@H](C)CO)S(=O)(=O)c2ccc(C#CC3(O)CCCC3)cc2O[C@H]1CN(C)C(=O)c1ccncc1,-0.043%
14,O=C(N[C@H]1CC[C@@H](CCNS(=O)(=O)c2cccc(Cl)c2)O[C@@H]1CO)c1ccccc1,-0.047%
15,O=C(Nc1ccccc1Cl)N1CCN(c2ccc3nncn3n2)CC1,0.014%
16,O=S(=O)(ON(c1ccccc1)S(=O)(=O)c1ccccc1)c1ccccc1,1.68% (active)
17,COc1ccc(/C=C(/NC(=O)c2ccccc2)C(=O)Nc2cccc(C(=O)O)c2)cc1,-0.131%
18,O=C(C1CC1)N1CCCCN2[C@H](C1)[C@@H](c1ccc(-c3cccc(F)c3)cc1)[C@@H]2CO,-0.119%
19,CN(c1ccccc1)S(=O)(=O)c1ccc(C(=O)N2CCN(c3ccccc3Cl)CC2)cc1,-0.343%
20,CO[C@H](CN(C)C(=O)c1ccc2c(c1)OCO2)[C@H](C)CN([C@@H](C)CO)S(=O)(=O)c1ccc(Cl)cc1,0.025%
21,Cc1cccc(S(=O)(=O)N2C[C@@H](O)COC[C@H]3O[C@H](CC(=O)N4CCN(C)CC4)CC[C@@H]32)c1,-0.222%
